aSyn 5UTR act: Activators working through SNCA 5'UTR binding (MLPCN). alpha-synuclein 5'UTR reporter, activators screen. actives 7.1% (n = 300,000). activity score, % (tested at 7.5 µM), hits read low. AID 1814; in the data active means activity score below about -60%
* = called active by the depositor. Only a sample is shown.

Cc1ccc(-c2nn(-c3ccccc3)cc2/C=N/NS(=O)(=O)c2ccccc2)cc1 was read as aSyn 5UTR act -76.0*.
O=C(/C=C/N1CCOCC1)c1coc2ccccc12 was read as aSyn 5UTR act -104.2*.
COc1cc(SC)ccc1C(=O)Nc1ncc(C)s1 was read as aSyn 5UTR act 98.1.
`CCOC(=O)c1csc(Nc2nc3ccc(F)cc3s2)n1` gave aSyn 5UTR act -81.6*.
Screening COc1c(OC)c(O)c2c(=O)cc(-c3c(O)cccc3O)oc2c1OC returned aSyn 5UTR act -64.1*.
Screening Cc1cc(C(=O)N/N=C/c2c[nH]c3ccccc23)cs1 returned aSyn 5UTR act -73.8*.
Screening c1cc2cc(-c3c(-c4ccc5c(c4)OCO5)noc3-c3ccsc3)ccc2[nH]1 returned aSyn 5UTR act -80.6*.
O=C(Nc1nc2ccccc2[nH]1)C1CCN(S(=O)(=O)c2cccs2)CC1 was read as aSyn 5UTR act -69.5*.
CN1C=C/C(=C\c2cc[n+](C)c3ccccc23)c2ccccc21 was read as aSyn 5UTR act 74.0.
O=C(c1ccccc1)c1ccc2nc(-c3ccc(NC(=O)c4ccccc4Br)cc3)[nH]c2c1 was read as aSyn 5UTR act 75.1.
Screening Cc1ccc(C)c(NC(=S)c2nc3ccccc3s2)c1 returned aSyn 5UTR act -258.2*.
CSc1nsc(SCC(=O)Nc2ccc(OC(C)=O)cc2)n1 was read as aSyn 5UTR act -123.7*.
Screening Clc1cc2nc3ccccn3c2cc1Cl returned aSyn 5UTR act -115.1*.
For O=C(Nc1ccc2oc(=O)ccc2c1)c1ccco1 the results were aSyn 5UTR act -74.7*.
For N=C1/C(=C/c2ccc(OCc3ccccc3)cc2)C(=O)N=C2SC(CC(=O)N3CCOCC3)=NN12 the results were aSyn 5UTR act -95.1*.
COc1ccc(-c2nc(-c3ccc(Br)cc3)no2)c(OC)c1 was read as aSyn 5UTR act -104.8*.
`O=c1c2ccccc2oc2ccc(NCCCN3CCOCC3)cc12` gave aSyn 5UTR act -107.8*.
COCCNC(=O)c1cc2c(s1)-c1ccc(Cl)cc1SC2 was read as aSyn 5UTR act -103.9*.
For Cc1ccc(C(=O)c2c3ccccc3[n+]([O-])n2[C@@H](C)C(N)=O)cc1 the results were aSyn 5UTR act -86.6*.
For O=C(CCC1CCCN(C(=O)c2ccc3c(c2)OCCO3)C1)NCc1ccccc1F (configuration not stated) the results were aSyn 5UTR act -66.0*.
`CCN(CC)c1ccc(/C=N/Nc2nc(C)cc(=O)[nH]2)c(O)c1` gave aSyn 5UTR act 95.4.
`O=C(NCCc1ccccc1)C(=O)NC1CCCCC1` gave aSyn 5UTR act -104.9*.
For FC(F)Sc1ccc(NC(=S)NCC2CCCCC2)cc1 the results were aSyn 5UTR act -66.9*.
Screening C=CCSc1cc(C)nc2c(-c3ccccc3)cnn12 returned aSyn 5UTR act -74.3*.
For COc1cc(NC(=O)c2c(F)cccc2F)nc(OC)n1 the results were aSyn 5UTR act -117.4*.
CSc1nc(/C=C2\C=Nc3ccccc32)c(O)n1C was read as aSyn 5UTR act -151.5*.
For Cc1cccc(-n2ncc3c(N4CCC5(CC4)OCCO5)ncnc32)c1 the results were aSyn 5UTR act -81.6*.
Screening O=[N+]([O-])c1ccc(NNC(=S)Nc2ccc(F)cc2)cc1 returned aSyn 5UTR act -157.2*.
`Cc1c(C(=O)Nc2cccnc2Cl)oc2ccccc12` gave aSyn 5UTR act -181.3*.
`COc1ccc(-c2cc(-c3ccc(C)cc3)n[nH]2)c(O)c1` gave aSyn 5UTR act -143.7*.
`Cc1ccc(N=C2NC(=O)/C(=C\c3ccco3)S2)cc1` gave aSyn 5UTR act -73.6*.
CC(Cc1ccccc1)NC(=O)c1cc2ccccc2o1 (configuration not stated) was read as aSyn 5UTR act -162.1*.
Screening CCCCOc1ccc(-c2csc(N)n2)cc1[N+](=O)[O-] returned aSyn 5UTR act -140.9*.
Screening O=C(N/N=C/c1cccc([N+](=O)[O-])c1)c1cccs1 returned aSyn 5UTR act -84.2*.
`CC(C)c1ccc(OCC(=O)N2CCCCCC2)c(Br)c1` gave aSyn 5UTR act -132.0*.
For O=C(/C(=C(\O)c1ccccc1)c1nc2ccccc2[nH]1)c1ccccc1 the results were aSyn 5UTR act -107.8*.
Screening Cc1ccc(-c2nc3ncccc3o2)cc1NC(=O)c1ccc([N+](=O)[O-])o1 returned aSyn 5UTR act -511.0*.
For N#CC(C#N)=Cc1c(N2CCN(c3ccccc3)CC2)nc2ccccn2c1=O the results were aSyn 5UTR act -72.1*.
`COc1ccc(N=C(N)SCc2ccccn2)cc1` gave aSyn 5UTR act -79.3*.
For COc1ccc(NC(=O)c2cc3c([nH]c4ccccc43)c(C)n2)cc1 the results were aSyn 5UTR act -84.2*.
Screening C/C(=N\NC(=O)c1ccccc1N)c1ccc(NC(=O)Cc2ccccc2)cc1 returned aSyn 5UTR act -67.8*.
For CC(C)Oc1ccccc1/C=N/Nc1ccccc1[N+](=O)[O-] the results were aSyn 5UTR act -209.4*.
Screening Cc1ccc2nc(-c3ccc(N4C(=O)CC(N5CCN(CCO)CC5)C4=O)cc3)sc2c1 (configuration not stated) returned aSyn 5UTR act -87.3*.
For C(=N\N1CCN(Cc2ccccc2)CC1)/c1ccccc1 the results were aSyn 5UTR act -63.6*.
For Cc1cc(=O)n(C(NC(=O)c2ccccc2)C(=O)c2ccccc2)cn1 (configuration not stated) the results were aSyn 5UTR act -84.1*.
Screening CC(=O)N(C)c1ccc(NC(=O)c2ccco2)cc1 returned aSyn 5UTR act -80.0*.
Screening O=C(N/N=C1\CCCc2ccccc21)c1cccc(Br)c1 returned aSyn 5UTR act -92.7*.
`Cc1ccc(OC(=O)c2oc3ccc(F)cc3c2C)c(C)c1` gave aSyn 5UTR act -112.0*.
Screening O=[N+]([O-])c1cccc(-c2csc(Nc3ccccc3)n2)c1 returned aSyn 5UTR act -299.0*.
`CC1CCN(CCc2nc3cc(NC(=O)Nc4ccccc4)ccc3n2C)CC1` gave aSyn 5UTR act -84.1*.
`COc1cccc2c1OC1(CCN(C(C)C)CC1)N1N=C(c3cccnc3)CC21` (configuration not stated) gave aSyn 5UTR act -78.4*.
O=C(Nc1nnc(CCN2CCOCC2)s1)c1ccccc1 was read as aSyn 5UTR act -66.8*.
Screening Cc1ccc(OC(=O)c2ccc3nc(C)sc3c2)cc1 returned aSyn 5UTR act -76.1*.
CC(=O)c1ccc(S(=O)(=O)N(Cc2cc3cc4c(cc3[nH]c2=O)OCCO4)CC2CCCO2)cc1 (configuration not stated) was read as aSyn 5UTR act -179.7*.
Screening CC(/C=N/NC(=O)c1sc(N)nc1C)=C\c1ccccc1 returned aSyn 5UTR act -115.7*.
`CC1CC(=O)c2c(cc3c(-c4c(O)cc(O)c5c(O)c6c(cc45)OC(C)CC6=O)c(O)cc(O)c3c2O)O1` (configuration not stated) gave aSyn 5UTR act 70.2.
O=C(Nc1nccs1)c1cc2c(s1)CCCCC2 was read as aSyn 5UTR act 72.0.
`N#Cc1ccc(-c2csc(NC(=O)C3CC3)n2)cc1` gave aSyn 5UTR act -64.0*.
COc1ccc(C(=O)OCc2csc(C)n2)c(O)c1 was read as aSyn 5UTR act -180.2*.
For Cc1cccc(NC(=O)c2cnc3sccn3c2=O)c1C the results were aSyn 5UTR act -124.3*.
`CCN(CC)c1ccc(/C=N/NC(=S)NC)c(O)c1` gave aSyn 5UTR act -94.0*.
`CCOC(=O)C1(CCOC)CCN(Cc2nc(C(C)C)cs2)CC1` gave aSyn 5UTR act -66.9*.
Screening C=CCn1cccc(C(=O)Nc2ccc(C)c(Cl)c2)c1=O returned aSyn 5UTR act -139.7*.
COc1ccc(-c2cnnc(N/N=C/c3ccc(O)cc3)n2)cc1 was read as aSyn 5UTR act -76.8*.

High-throughput results: PubChem BioAssay, Broad Institute
